# According to PubChem BioAssay (NCATS):
# Values without a mark were called inactive. Results filed as inconclusive are left out. A call without a number means that no potency is given here. The source made the active and inactive calls. Unless noted, calls follow the shape of the dose curve; as a rule, active = well fitted curve in the direction sought with a large enough effect; inconclusive = small, poorly fitted or top-dose-only effect, or another doubt; inactive = no such curve, though single readings can be large; an effect the other way counts as inactive or inconclusive.
# Legend:
# [1] = Confirmation and Secondary Assay for Modulators of Hemoglobin Beta Chain Splicing at IVS2 654 locus (AID 910); settings: HeLa EGFP-654 splicing reporter, GFP fluorescence, 48 h; series mostly up to 46.1 µM;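 also: HeLa cells stably carrying EGFP split by mutant beta-globin IVS2-654 intron; per-well total GFP intensity by laser scanning cytometry after 2-day treatment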
# In short: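 Readout: per-well total peak green fluorescence (488 nm ex, 500–520 nm em) from objects 5–250 µm, reflecting correct splicing of an EGFP-654 reporter. Compounds were applied for 2 days at 37 °C to overnight-plated HeLa EGFP-654 cells; controls were DMSO and 500 nM IVS2-654 PNA.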
# [2] = Cellular Toxicity (caspase-3) NIH 3T3 (AID 666); settings: NIH 3T3 caspase-3 activation, apoptosis/toxicity, 0% DMSO, 100% is 100 µM tamoxifen; series mostly up to 92.2 µM;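 also: caspase signal read after 16 h compound exposure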
# In short: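 Activity: caspase-3/7 induction, NIH 3T3 cells, 16 hr treatment at 37°C, luminescent Caspase-Glo detection; AC50 via Hill equation.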
# [3] = Cellular Toxicity (caspase-3) Renal Proximal Tubule (AID 667); settings: renal proximal tubule cells, primary cells freshly taken from rat, solvent-only wells 0%, staurosporine 100%; series mostly up to 91.7 µM;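 also: cells exposed to compound for 16 hours at 37 °C before detection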
# In short: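 Caspase 3/7 activation measured by luminescent aminoluciferin release in primary rat proximal tubule cells after 16 hr compound exposure at 37 °C. AC50 from Hill-fitted concentration-response, scaled between DMSO and 10 uM staurosporine.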
# [4] = molecular target: Cytochrome P450 3A4 (Homo sapiens) (UniProt P08684); assay: qHTS Assay for Activators of Cytochrome P450 3A4 (AID 885); settings: recombinant CYP3A4, Luciferin-PPXE luminescence, 60 min; series mostly up to 57.1 µM; also: nearly all actives have a fitted effect of over 65% in size
# In short: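 Activators are scored by enhanced luminescence from CYP3A4 conversion of luciferin-PPXE (25uM, equal to KM) to luciferin, after 60 min at RT with an NADPH-regenerating system.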
# [5] = molecular target: Cytochrome P450 2C9 (Homo sapiens) (UniProt P11712); assay: qHTS Assay for Inhibitors and Substrates of Cytochrome P450 2C9 (AID 883); settings: recombinant CYP2C9, luciferin-H luminescence, 60 min; series mostly up to 25.6 µM; also: nearly all actives have a fitted effect of over 60% in size
# In short: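 Inhibition of CYP2C9 is scored as loss of luminescence, with 57uM sulphaphenazole defining 100% inhibition. Substrate Luciferin-H is used at 100uM, equal to its KM; enzyme at 10nM in 25mM KPO4, 60 min at 37C with NADPH regeneration.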
# [6] = molecular target: Cytochrome P450 2C19 (Homo sapiens) (UniProt P33261); assay: qHTS Assay for Inhibitors and Substrates of Cytochrome P450 2C19 (AID 899); settings: recombinant CYP2C19, luciferin-H EGE luminescence; series mostly up to 25.6 µM; also: nearly all actives have a fitted effect of over 60% in size
# In short: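 5nM enzyme + 10uM Luciferin-H EGE (=KM), 50mM KPO4; cpd pin-transferred, 10 min 37C; NADPH regen, 60 min 37C; stopped w/ luciferin detection reagent, 20 min; luminescence. Normalized to 57uM ketoconazole (AC100).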
# [7] = molecular target: Cytochrome P450 2D6 (Homo sapiens) (UniProt P10635); assay: qHTS Assay for Inhibitors and Substrates of Cytochrome P450 2D6 (AID 891); settings: recombinant CYP2D6, luciferin-ME EGE luminescence; series mostly up to 57.1 µM; also: nearly all actives have a fitted effect of over 60% in size; also: potency is read from the fitted curve at half-maximal effect;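 as to activity change, negative = inhibition: luciferin methyl ether substrate demethylated by CYP2D6 with NADPH regeneration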
# In short: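 Luminescent read-out of luciferin formed by 5 nM human CYP2D6 demethylating 30 uM Luciferin-ME EGE (Km level) over 60 min at room temperature after NADPH regeneration addition. Data normalized to full inhibition by 1.43 uM quinidine.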
# [8] = molecular target: Guanine nucleotide-binding protein G(i) subunit alpha-1 (Homo sapiens) (UniProt P63096); assay: qHTS Assay for Inhibitors of RGS12 GoLoco Motif Activity (Green Fluorophore) (AID 879); settings: Galphai1/FITC-RGS12 GoLoco peptide, fluorescence polarization; series mostly up to 57.1 µM;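 also: negative values mean loss of peptide binding seen as reduced polarization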
# In short: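 A drop in FITC polarization marked displacement of the FITC-tagged RGS12 GoLoco peptide (10 nM) from Gαi1 (50 nM). Compounds were incubated 10 min at room temperature in Tris pH 7.5 buffer containing 150 mM NaCl, 0.1 mM GDP and 0.05% NP40; unlabeled peptide titration served as control.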
# [9] = qHTS Assay for Identification of Small Molecule Agonists for Hypoxia Response Element Signaling Pathway (AID 914; active = well fitted activation curve with a large enough effect in the signal ratio, with a control signal flat, not every such curve was filed as active; the % refers to the signal ratio); settings: ME-180 (cervical carcinoma) HRE-bla reporter, beta-lactamase ratio, CoCl2, 17 h; hits give high values
# In short: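 Compounds in a titration series were added to ME-180 reporter cells alongside an EC50 level of CoCl2. After 17 hours, beta-lactamase activity was read as the 460nm/530nm emission ratio of CCF4, giving AC50 values.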
# [10] = qHTS Assay for Identification of Small Molecule Agonists for Thrombopoietin (TPO) Signaling Pathway (AID 917); settings: TPO signaling pathway reporter cells, agonist qHTS, stimulated with TPO at its EC50; series mostly up to 38.5 µM
# In short: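 Luciferase reporter (Glycoprotein IIb promoter) in IL-3-deprived Ba/F3 cells carrying human TPO receptor; compounds co-added with 26 pM TPO, incubated 24 h, 37 C. Steadylite luminescence measured after 10 min.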
# Guanine nucleotide-binding protein G(i) subunit alpha-1 (Homo sapiens), sequence (P63096 whole entry, looked up): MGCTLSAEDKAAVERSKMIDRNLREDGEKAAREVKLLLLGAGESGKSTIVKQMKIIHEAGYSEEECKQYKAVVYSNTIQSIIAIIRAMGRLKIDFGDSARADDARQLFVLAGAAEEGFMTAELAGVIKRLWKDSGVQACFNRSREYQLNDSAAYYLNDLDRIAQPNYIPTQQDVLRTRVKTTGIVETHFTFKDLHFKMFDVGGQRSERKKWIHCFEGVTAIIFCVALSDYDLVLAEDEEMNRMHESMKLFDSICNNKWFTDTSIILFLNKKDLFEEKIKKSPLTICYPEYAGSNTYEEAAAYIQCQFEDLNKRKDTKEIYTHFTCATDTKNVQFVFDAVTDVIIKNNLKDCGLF
# Cytochrome P450 3A4 (Homo sapiens), sequence (P08684 whole entry, looked up): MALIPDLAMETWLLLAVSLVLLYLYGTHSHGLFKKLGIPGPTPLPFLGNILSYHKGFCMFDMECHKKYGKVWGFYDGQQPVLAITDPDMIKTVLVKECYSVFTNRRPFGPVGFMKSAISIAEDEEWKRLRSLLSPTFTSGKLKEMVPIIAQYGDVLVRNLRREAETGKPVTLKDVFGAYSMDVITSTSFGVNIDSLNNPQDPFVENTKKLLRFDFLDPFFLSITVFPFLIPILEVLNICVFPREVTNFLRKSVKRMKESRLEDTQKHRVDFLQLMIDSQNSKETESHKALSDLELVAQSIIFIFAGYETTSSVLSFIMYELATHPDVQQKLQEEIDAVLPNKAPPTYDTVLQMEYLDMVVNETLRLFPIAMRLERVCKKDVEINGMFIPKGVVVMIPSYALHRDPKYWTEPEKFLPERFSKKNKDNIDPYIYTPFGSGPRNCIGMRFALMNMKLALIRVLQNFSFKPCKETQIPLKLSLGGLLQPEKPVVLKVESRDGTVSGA
# Cytochrome P450 2C9 (Homo sapiens), sequence (P11712 whole entry, looked up): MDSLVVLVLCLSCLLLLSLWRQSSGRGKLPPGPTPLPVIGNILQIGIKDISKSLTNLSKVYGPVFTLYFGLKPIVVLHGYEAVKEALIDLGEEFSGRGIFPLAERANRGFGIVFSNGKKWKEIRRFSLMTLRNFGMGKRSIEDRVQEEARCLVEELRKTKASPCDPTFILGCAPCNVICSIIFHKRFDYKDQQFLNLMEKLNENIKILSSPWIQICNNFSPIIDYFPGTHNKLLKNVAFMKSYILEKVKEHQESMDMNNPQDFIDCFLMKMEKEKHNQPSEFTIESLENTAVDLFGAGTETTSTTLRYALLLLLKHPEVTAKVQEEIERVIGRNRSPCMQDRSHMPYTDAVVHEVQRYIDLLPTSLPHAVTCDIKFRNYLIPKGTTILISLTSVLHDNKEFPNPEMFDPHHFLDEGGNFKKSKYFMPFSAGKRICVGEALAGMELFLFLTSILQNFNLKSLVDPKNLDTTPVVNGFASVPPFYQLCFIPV
# Cytochrome P450 2C19 (Homo sapiens), sequence (P33261 whole entry, looked up): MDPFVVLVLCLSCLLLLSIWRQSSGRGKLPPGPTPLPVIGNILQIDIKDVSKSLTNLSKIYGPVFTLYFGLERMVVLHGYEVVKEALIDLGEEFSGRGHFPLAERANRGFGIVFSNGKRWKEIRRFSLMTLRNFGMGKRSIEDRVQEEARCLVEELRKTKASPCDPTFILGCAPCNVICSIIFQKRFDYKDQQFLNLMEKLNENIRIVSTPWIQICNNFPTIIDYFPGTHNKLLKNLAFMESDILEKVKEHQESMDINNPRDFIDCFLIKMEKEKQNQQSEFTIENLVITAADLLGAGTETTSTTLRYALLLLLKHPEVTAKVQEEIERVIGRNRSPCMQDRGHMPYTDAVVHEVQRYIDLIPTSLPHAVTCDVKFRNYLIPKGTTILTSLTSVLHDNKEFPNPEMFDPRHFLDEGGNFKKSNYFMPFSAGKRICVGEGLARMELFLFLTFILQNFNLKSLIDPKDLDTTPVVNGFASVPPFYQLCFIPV
# Cytochrome P450 2D6 (Homo sapiens), sequence (P10635 whole entry, looked up): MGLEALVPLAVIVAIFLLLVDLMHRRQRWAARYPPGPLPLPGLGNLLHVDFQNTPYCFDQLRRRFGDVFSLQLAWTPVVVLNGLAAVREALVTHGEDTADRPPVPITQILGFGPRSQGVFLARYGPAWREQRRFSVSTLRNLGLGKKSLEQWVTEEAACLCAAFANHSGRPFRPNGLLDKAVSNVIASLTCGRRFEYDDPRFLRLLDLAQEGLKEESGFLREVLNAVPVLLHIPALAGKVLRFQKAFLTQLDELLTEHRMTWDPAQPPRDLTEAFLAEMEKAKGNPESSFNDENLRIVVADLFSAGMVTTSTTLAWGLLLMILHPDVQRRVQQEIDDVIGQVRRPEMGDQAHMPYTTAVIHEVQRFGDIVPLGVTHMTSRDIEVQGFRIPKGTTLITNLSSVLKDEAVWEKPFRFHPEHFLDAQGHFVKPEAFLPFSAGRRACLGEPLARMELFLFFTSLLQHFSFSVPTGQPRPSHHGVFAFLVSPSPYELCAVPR
smiles,measurement,setting,value
NC(=O)c1ncn(C2OC(CO)C(O)C2O)n1 (centres undefined),outcome,[1],inactive
CC1=C(/C=C/C(C)=C/C=C/C(C)=C/CO)C(C)(C)CCC1,outcome,[2],inactive
same,outcome,[3],inactive
same,outcome,[4],inactive
same,outcome,[1],inactive
Cc1c(C)c2c(c(C)c1O)CC[C@@](C)(CCC[C@@H](C)CCC[C@@H](C)CCCC(C)C)O2,outcome,[5],inactive
same,outcome,[6],inactive
Nc1ccn([C@H]2CS[C@@H](CO)O2)c(=O)n1,outcome,[2],inactive
same,outcome,[3],inactive
CC1=C2[C@@H]([C@H](C)CC[C@H]2/C=C(\C)C(=O)O)[C@H](O)C1,outcome,[2],inactive
same,outcome,[3],inactive
C[C@@H]1CCC2[C@@H](C)[C@@H](O)O[C@@H]3O[C@@]4(C)CC[C@@H]1[C@@]23OO4 (some centres undefined),outcome,[4],inactive
same,outcome,[1],inactive
Nc1c(Br)cc(Br)cc1CNC1CCC(O)CC1 (centres undefined),outcome,[1],inactive
CCOC(C)=O,outcome,[2],inactive
same,outcome,[3],inactive
O=C1CSC2(CCN(CCCN3c4ccccc4Sc4ccc(Cl)cc43)CC2)N1,Potency,[7],631 nM (active)
CC(C(=O)O)c1ccc(N2Cc3ccccc3C2=O)cc1 (centres undefined),outcome,[4],inactive
same,outcome,[1],inactive
Cc1ccccc1,outcome,[2],inactive
same,outcome,[3],inactive
IC(I)I,outcome,[2],inactive
same,outcome,[3],inactive
CN=C(NC#N)Nc1ccc(C2=NNC(=O)C[C@@H]2C)cc1,outcome,[8],inactive
same,outcome,[5],inactive
same,Potency,[7],inactive
same,outcome,[6],inactive
same,activation,[9],1.72%
same,outcome,[10],inactive
Oc1cc(O)c2c(c1)OC(c1ccc(O)c(O)c1)C(O)C2 (centres undefined),outcome,[1],inactive
O=S(=O)(O)O,outcome,[2],inactive
same,outcome,[3],inactive
CCCCC/C=C\C/C=C\CCCCCCCC(=O)O,outcome,[2],inactive
same,outcome,[3],inactive
same,outcome,[4],inactive
CCCCCCCC(=O)O,outcome,[2],inactive
same,outcome,[3],inactive
COc1ccc(CCNC[C@H](O)c2ccc(O)cc2)cc1OC,outcome,[8],inactive
same,outcome,[4],inactive
same,outcome,[10],inactive
CCN(CC)Cc1cc(Nc2ccnc3cc(Cl)ccc23)ccc1O,outcome,[5],inactive
same,outcome,[6],inactive
CC(C)=O,outcome,[2],inactive
same,outcome,[3],inactive
CC(O)CO (centres undefined),outcome,[2],inactive
same,outcome,[3],inactive
CCC(=O)NCCC1CCc2ccc3c(c21)CCO3 (centres undefined),outcome,[1],inactive
CCCC(=O)Nc1ncnc2c1ncn2C1OC2COP(=O)(O)OC2C1OC(=O)CCC (centres undefined),outcome,[1],inactive
O=C(O)CN(CCN(CC(=O)O)CC(=O)O)CC(=O)O,outcome,[1],inactive
CC(C)(C)NC(=O)[C@@H]1C[C@@H]2CCCC[C@@H]2CN1C[C@@H](O)[C@H](Cc1ccccc1)NC(=O)[C@H](CC(N)=O)NC(=O)c1ccc2ccccc2n1,outcome,[2],inactive
same,outcome,[3],inactive
CCCCCCCC/C=C\CCCCCCCC(=O)O,outcome,[2],inactive
same,outcome,[3],inactive
CC1=C(/C=C/C(C)=C/C=C/C(C)=C/C=C/C=C(C)/C=C/C=C(C)/C=C/C2=C(C)C(=O)CCC2(C)C)C(C)(C)CCC1=O,outcome,[1],inactive
Cc1onc(-c2ccccc2)c1C(=O)N[C@@H]1C(=O)N2[C@@H]1SC(C)(C)[C@@H]2C(=O)O,activation,[9],-2.15%
CC1=C(/C=C/C(C)=C/C=C/C(C)=C/C=C/C=C(C)/C=C/C=C(C)/C=C/C2=C(C)CCCC2(C)C)C(C)(C)CCC1,outcome,[1],inactive
CN1Cc2c(N)cccc2C(c2ccccc2)C1 (centres undefined),outcome,[1],inactive
CC(Cc1ccc(O)c(O)c1)C(C)Cc1ccc(O)c(O)c1 (centres undefined),outcome,[4],inactive
CC(C)N=c1cc2n(-c3ccc(Cl)cc3)c3ccccc3nc-2cc1Nc1ccc(Cl)cc1,Potency,[7],2510 nM (active)
C=CCSSSCC=C,outcome,[4],inactive
same,outcome,[1],inactive
CCOc1ccc2c(c1)C(C)=CC(C)(C)N2,outcome,[2],inactive
same,outcome,[3],inactive
same,outcome,[4],inactive
same,outcome,[1],inactive
O=C(O)CCC(=O)C(=O)O,outcome,[2],inactive
same,outcome,[3],inactive
same,outcome,[5],inactive
same,"activity change, negative = inhibition",[7],16.8% [at 11.4 µM]
same,outcome,[6],inactive
O=CCCCC=O,outcome,[2],inactive
same,outcome,[3],inactive
CC[N+](C)(C)Cc1ccccc1Br,outcome,[8],inactive
CN(C)CCCN1c2ccccc2C(C)(C)c2ccccc21,Potency,[7],3980 nM (active)
